KB-3-1 cytotox: KB-3-1 parental cell cytotoxicity; KB-3-1 viability, CellTiter-Glo ATP luminescence, 72 h; Potency, µM (highest dose often 46.1 µM), actives largely listed as cytotoxic; actives 1.4% (n = 400,000); AID 1347075; note: % is set by controls: 0 for no effect and ±100 for the full control effect; nearly all actives have a fitted effect of over 60% in size
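Cytotoxicity measured as CellTiter-Glo luminescence after 72 h at 37 C. Compound titrations were pinned onto drug-naive KB-3-1 parental adenocarcinoma cells grown in DMEM with 10% FBS, and normalized data fitted to concentration-response curves.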
HT1080NT lethal: kills 2HG-producing HT-1080-NT fibrosarcoma cells. HT-1080-NT fibrosarcoma viability, CellTiter-Glo ATP luminescence, 48 h. Potency, µM (titrated, usually from 46.1 µM), for inactives: at the top dose activity, negative = less viability, usual class: cytotoxic. actives 1.6% (n = 360,000);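 note: NT is the 2HG producing partner of a matched IDH1 knockdown line; 0% = DMSO-treated cells and -100% = media-only wells without cells; nearly all actives have a fitted effect of over 55% in size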
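Luminescent CellTiter-Glo readout after 48 hours of compound exposure at 37 degrees C defined viability of HT-1080-NT cells. Activity was normalized to DMSO wells and cell-free media wells; concentration-response curves were fitted and assigned curve classes.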
HT1080 IDH1KD tx: toxicity to HT-1080 IDH1 knockdown cells (counter line). AID 686971. Potency, µM (series often up to 46.1 µM), inactives show at the highest dose activity, negative = toxicity, most hits filed as cytotoxic. actives 2% (n = 360,000). HT-1080 IDH1 knockdown viability, ATP luminescence, 48 h;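 note: 0% = DMSO wells and -100% = cell-free medium wells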
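Knockdown cells (IDH1KD HT-1080) received compounds 2 h after plating at 750 cells/well and were kept 48 h at 37 °C in 5% FBS RPMI. A CellTiter-Glo luminescence read gave % activity for curve fitting.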
ATXN viability: viability counter-screen for ATXN expression inhibitors; S2 cells (HEK-293 line with an ATXN2-luciferase reporter) viability, CellTiter-Fluor protease fluorescence, 24 h; Potency, µM (doses to about 56.7 µM), most hits filed as cytotoxic; actives 0.49% (n = 400,000); note: nearly all actives have a fitted effect of over 40% in size
KB-V1 MDR tox: KB-V1 MDR subline cytotoxicity; Potency, µM (titrated, usually from 46.1 µM), usual class: cytotoxic; AID 1347076; KB-V1 MDR cells viability, CellTiter-Glo, 72 h; actives 3.4% (n = 400,000); note: % is set by controls: 0 for no effect and ±100 for the full control effect; nearly all actives have a fitted effect of over 60% in size
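KB-V1 cells (P-gp-expressing MDR subline of KB-3-1) in phenol-red-free DMEM with 10% FBS were exposed to library compounds over a concentration series for 72 h at 37 degrees C. Viability read by CellTiter-Glo luminescence; concentration-effect curves fitted after normalization.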
ATXN2 expr inh: inhibitors of ATXN2 expression; HEK-293 ATXN2-luciferase reporter, luminescence, 24 h; Potency, µM (highest dose often 57 µM), for inactives: top-dose activity change, negative = inhibition, actives largely listed as inhibitors; actives 0.72% (n = 360,000); note: % is set by controls: 0 for no effect and ±100 for the full control effect; nearly all actives have a fitted effect of over 55% in size
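qHTS (up to 57 uM final) was run with 24 h compound exposure of reporter cells at 37 °C. Each well was multiplexed: SteadyGlo luminescence measured ATXN2-luciferase expression after a fluorogenic Gly-Phe-AFC viability readout (25 uM final).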
Active calls of the source: *; i = inactive; ? = inconclusive; . = no result shown; ! = not active in a repeat; [ ] = remark or other dose. Shown are actives, neighbours in structure and some others; about 6.2% of the full set was active somewhere. Calls come from the whole dose curve; as a rule, active = well fitted curve in the direction sought with a large enough effect; inconclusive = small, poorly fitted or top-dose-only effect, or another doubt; inactive = no such curve, though single readings can be large; an effect the other way counts as inactive or inconclusive. Potency is the fitted concentration of half-maximal effect.

SMILES | KB-3-1 cytotox | HT1080NT lethal | HT1080 IDH1KD tx | ATXN viability | KB-V1 MDR tox | ATXN2 expr inh
CCOc1ccc(/C=C/C(O)=C2/C(=O)NC3(C)CC2c2ccccc2O3)cc1OC (stereo not drawn) | ? | -24% | ? | ? | ? | -12%
CCCCOc1ccc(C(=O)Nc2ccc(N3CCN(C(C)=O)CC3)cc2)cc1 | i | 13% | 11% | i | 2.6µM* | -5%
CN(Cc1ccccc1)CC(O)COc1ccc(CNCc2cccnc2)cc1 (stereo not drawn) | i | -9% | ? | i | i | .
Cc1ccc(C(=O)/C=C\C(=O)c2ccc(C)cc2)cc1 | i | -1% | ? | i | i | -10%
Cc1ccc2nc(-c3ccc(SCC(=O)N4CCc5ccccc54)nc3)[nH]c2c1 | ? | 3% | 0% | i | 4.1µM* | 63%
C=C(C(=O)c1ccccc1)C(NC(C)(C)C)c1ccccc1 (stereo not drawn) | 3.7µM* | 6.5µM* | 5.8µM* | ? | ? | 7.5µM*
CC1=C(C(=O)Nc2cccnc2)C(c2ccccc2)n2nc(SCc3ccccc3F)nc2N1 (stereo not drawn) | i | . | . | i | ? | ?
COc1ccc(NC(=O)c2ccc(C#N)cc2)cc1NS(=O)(=O)c1ccc(F)cc1 | i | -2% | -1% | i | i | -3%
c1cc2cc(-c3c(-c4ccc5c(c4)OCO5)noc3-c3ccsc3)ccc2[nH]1 | ? | -26% | ? | i | 21µM*! | 14%
Cc1ccc(-c2nc3ccccc3o2)cc1NC(=S)NC(=O)c1cc2ccccc2o1 | 8.2µM* | ? | ? | i | i | 17%
Nc1cc(C(=O)O)c(N)c2c1C(=O)c1ccccc1C2=O | ? | ? | ? | 14µM* | i | ?
CCOC(=O)c1[nH]c(C)c(C(=O)c2ccc(C)cc2)c1C | i | 1.8µM* | 1.3µM* | i | 1.5µM* | 35%
CCCCNC(=O)c1cc2c(=O)n3cccc(C)c3nc2n(CCN2CCOCC2)c1=N | i | 6% | 16% | i | 10µM* | -5%
CC(=O)c1ccsc1B(O)O | i | . | . | . | i | .
C[C@H]1CCCCO[C@H](CN(C)C(=O)C2CCCCC2)[C@@H](C)CN([C@@H](C)CO)C(=O)c2cc(NC(=O)NC3CCCCC3)ccc2O1 | i | -2% | -1% | 25µM* | ? | -5%
O=C(CSc1ccc(-c2ccccn2)nn1)Nc1cccc(F)c1 | i | -11% | ? | i | ? | ?
CCn1c(=O)c(C(=O)NNC(=O)c2cccc(Cl)c2)c(O)c2ccccc21 | i | 13µM* | ? | i | ? | ?
Cc1cccc(C(=O)N2CCc3cc(-c4csc(NC(=O)CN5CCCC5)n4)ccc32)c1 | i | 21µM* | 16µM* | ? | ? | -32%
CCC(C)(C)c1nnc(NC(=O)c2cccc([N+](=O)[O-])c2)s1 | i | -16% | -9% | i | 21µM* | 53%
CCOc1cccc2sc(NC(=O)c3ccc(S(=O)(=O)N4CCCCC4)cc3)nc12 | i | . | . | i | i | -1%
O=S(=O)(c1ccccc1C(F)(F)F)N1CCN(c2ncnc3sccc23)CC1 | ? | -21% | -28% | i | ? | ?
COc1ccc(C)cc1NC(=O)C(NS(=O)(=O)c1cccc2nsnc12)c1ccccc1 (stereo not drawn) | i | . | . | i | i | -12%
Clc1ccc(NCc2cccnc2)cc1 | i | -8% | -11% | i | i | -11%
COc1cc(C=C2CCC/C(=C\c3ccc(O)c(OC)c3)C2=O)ccc1O | . | . | . | 28µM* | . | 16µM*
CCOc1ccccc1CNC(=O)c1ccc(N2Cc3ccccc3Oc3ncccc32)s1 | i | . | . | . | i | .
SMILES | KB-3-1 cytotox | HT1080NT lethal | HT1080 IDH1KD tx | ATXN viability | KB-V1 MDR tox | ATXN2 expr inh
c1ccc(CCNc2nc3ccccc3n3nnnc23)cc1 | i | 5% | 23% | i | i | 15%
O=C(Nc1cccc(C(F)(F)F)c1)N1CC2CCCN2c2ccccc21 (stereo not drawn) | i | . | . | . | i | .
Cc1nc(N)sc1-c1csc(Nc2ccc(Cl)cn2)n1 | i | ? | ? | i | 18µM* | 1%
Cn1nnnc1NN=Cc1ccccc1 | i | 14% | 2% | i | 18µM* | .
CCC1CCCCN1C(=O)Cn1c(=O)n(CC2CCC(C(=O)NC)CC2)c(=O)c2sccc21 (stereo not drawn) | i | . | . | i | i | -5%
O=C(/C=C\c1ccco1)Nc1nc(-c2ccc3ccccc3c2)cs1 | i | -15% | -26% | i | ? | ?
Cn1cnc(Sc2ncnc3nc[nH]c23)c1[N+](=O)[O-] | ? | ? | 18µM* | ? | ? | .
O=C(O)CSc1ncnc2sc(-c3ccccc3)cc12 | i | 14% | 11% | i | i | 17%
CCOc1ccc(OCC)c(NC(=O)CN(C)S(=O)(=O)c2ccc3c(c2)CCCC(=O)N3)c1 | i | . | . | i | ? | ?
C1=Nc2ccccc2CN1c1ccccc1 | i | 6% | 5% | i | i | 49%
Cc1c(C(=O)Nc2ccc(F)c(F)c2)oc2ccc(S(=O)(=O)N3CCCCC3)cc12 | i | 13% | -9% | ? | 7.3µM*! | ?
CC(C)(C)c1ccc(OCC(=O)NNC(=S)NC(=O)c2ccccc2[N+](=O)[O-])c(Br)c1 | ? | ? | 18µM* | i | ? | -17%
Cc1ccc(N/N=C/c2cccnc2)cc1 | ? | ? | 8.2µM* | ? | 21µM* | 50%
Cc1nc2scc(C)n2c(=O)c1S(=O)(=O)Nc1ccc(F)cc1 | i | -14% | -8% | i | i | -2%
COc1ccc(Nc2ncnc3c2cnn3Cc2ccccc2)cc1OC | i | ? | ? | i | 18µM* | ?
CN1CCC=C(C(=O)N2c3ccccc3Sc3ccc(Cl)cc32)C1 | ? | ? | 16µM* | ? | i | ?
Cc1ccc2c(c1)c1c(n2CC(O)Cn2ccnc2C)C(=O)CCC1 (stereo not drawn) | i | -16% | -3% | i | i | -12%

Screening results (PubChem BioAssay)
